ROS inducer – inducers of reactive oxygen species in cancer cells | actives 2% (n = 46,000) | AID 624156 | U2OS ROS induction, H2DCF-DA fluorescence | ROS induction (% of piperlongumine), % at 10 µM; in the data active = ROS induction above about 79%, passing the limit was not always enough
Of the large screens only hits and unclear results are named; the others gave an inactive call. Shown is part of a subset that was picked to be rich in hits.

C[C@@H]1CN([C@H](C)CO)C(=O)CCCn2nncc2CO[C@@H]1CN(C)C(=O)Oc1ccc2ccccc2c1	ROS inducer 149.4
Clc1cccc(N2CCNCC2)c1	none
C[CH2][Hg][S]c1ccccc1C(=O)O	ROS inducer 135.9
COC(=O)C12CC3CC(C(C)O)C1N(CCc1c2[nH]c2cc(OC)ccc12)C3 (centres undefined)	none
COc1c(CC=C(C)C)c2c(c3oc(=O)c(-c4ccc(O)cc4)c(O)c13)C=CC(C)(C)O2	none
NNCc1cccc(O)c1	none
COc1cccc(CNCCc2c[nH]c3ccccc23)c1	none
O=C1NCN(c2ccccc2)C12CCN(CCCOc1ccc(F)cc1)CC2	none
CN1CC[C@@H]2CN3CCc4cccc(c43)[C@@H]2C1	none
CNc1ccccc1C(=O)O	none
COc1cc(C(=O)OC2CC3CCC(C2)N3)ccc1O (centres undefined)	none
COc1ccc2c3c([nH]c2c1)C(C)=NCC3	none
CCOC(=O)C1=C(N)Oc2c(c(=O)oc3ccccc23)C1c1ccccc1 (centres undefined)	none
Cc1cccc(N2C(=O)NC(=O)C(CCc3ccncc3)(CCc3ccncc3)C2=O)c1	none
C[C@@H]1CN([C@@H](C)CO)C(=O)CCCn2nncc2CO[C@@H]1CN(C)C(=O)Oc1ccc2ccccc2c1	none
O=C(NC1CN2CCC1CC2)c1cccc(Cl)c1 (centres undefined)	ROS inducer 87.7
COC(=O)C1=COC(C)C2CN3CCc4c([nH]c5cc(OC)ccc45)C3CC12 (centres undefined)	ROS inducer 103.3
COC(C/C=C/C=C/CC/C=C\CC(C)/C=C\C(=C/C(=O)O)CC(=O)O)/C(C)=C\C=C(/C)C(=O)O (centres undefined)	none
CCOC(=O)C1=C(CN2CC=C(c3ccccc3)CC2)NC(=O)NC1c1ccc(OC)cc1 (centres undefined)	none
C=C(CO)C(=O)O[C@H]1CC(=C)[C@@H]2C[C@H](O)C(=C)[C@@H]2[C@H]2OC(=O)C(=C)[C@@H]21	ROS inducer 96.1
CC(C)=CC1C(C(=O)OCc2cccc(Oc3ccccc3)c2)C1(C)C (centres undefined)	none
CC1(C)C(=O)C=C[C@@]2(C)C1C(=O)C(=O)[C@]1(C)C2CC[C@@]2(C)[C@H](c3ccoc3)C[C@H]3O[C@]321 (some centres undefined)	ROS inducer 178.5
COc1ccc2c(c1)[C@]13CCCC[C@@H]1[C@H](C2)N(C)CC3	none
COc1ccc2c(c1OC)C(=O)O[C@H]2[C@@H]1c2cc3c(cc2CCN1C)OCO3	none
NCC(=O)c1ccccc1	none
Cc1ccc(Oc2c(C)nc(C)nc2OC(=O)N(C)C)cc1	none
CCOC(=O)C1=C(N)Oc2c(c(=O)oc3ccccc23)C12C(=O)N(CC(=O)OC)c1ccccc12 (centres undefined)	ROS inducer 97.1
N#CC1(P(=S)(c2ccccc2)c2ccccc2)CCCC1	none
COc1ccc2c(c1)[nH]c1c(C)nccc12	none
CC(C)[C@H]1C(=O)N2CCC[C@H]2[C@]2(O)O[C@](NC(=O)[C@@H]3C=C4c5cccc6[nH]cc(c56)C[C@H]4N(C)C3)(C(C)C)C(=O)N12	none
NCC(CC(=O)O)c1ccc(Cl)cc1 (centres undefined)	none
C[C@H](CO)N1C[C@H](C)[C@H](CN(C)C(=O)Oc2cccc3ccccc23)OCc2cnnn2CCCC1=O	none
O=C(CCCN1CCC2(CC1)C(=O)NCN2c1ccccc1)c1ccc(F)cc1	ROS inducer 98.1
CN1C[C@H](CO)C=C2c3cccc4[nH]cc(c34)C[C@H]21	none
N#CC(C#N)=Cc1cc(O)c(O)c(O)c1	none
O=C1NC(=O)C(=Cc2cn(Cc3ccccc3)c3ccccc23)C(=O)N1	none
C/C=C1/CN2C3CC1C(CO)C2Cc1c3[nH]c2ccc(OC)cc12 (centres undefined)	none
COC(=O)C1=COC(C)C2CN3CCC4(C(=O)Nc5ccccc54)C3CC12 (centres undefined)	none
C[C@@H]1CN([C@H](C)CO)C(=O)CCCn2nncc2CO[C@H]1CN(C)C(=O)Oc1ccc2ccccc2c1	none
C=C(CO)C(=O)O[C@H]1C/C(C)=C\CC/C(CO)=C\[C@H]2OC(=O)C(=C)[C@H]12	none
